Measurements: PubChem BioAssay (Tox21)
Results filed as inconclusive are left out. Activity calls are given as the source filed them. Unless noted, calls come from the whole dose curve; as a rule, active = well fitted curve in the direction sought with a large enough effect in the repeat runs; inconclusive = weak or mixed curves; inactive = no such curve, though single readings can be large; an effect the other way counts as inactive or inconclusive.

Experiments:
[1] = target: Aryl hydrocarbon receptor (Homo sapiens) (UniProt P35869); assay: qHTS assay to identify small molecule that activate the aryl hydrocarbon receptor (AhR) signaling pathway (AID 743085);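 note: HG2L7.5c1 human HepG2 liver cells with stably integrated DRE-driven firefly reporter; series mostly up to about 70 µM; nearly all actives have a fitted effect of over 15% in size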
Outline: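 Steps: seed HepG2-AhR-luc cells; allow 5 h at 37C; pin-transfer test compound or vehicle; incubate 24 h at 37C; add viability dye (30 min, 37C) and read fluorescence; add luciferase substrate (30 min, RT) and read luminescence.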

[2] = target: Peroxisome proliferator-activated receptor gamma (Homo sapiens) (UniProt P37231); assay: qHTS assay to identify small molecule agonists of the peroxisome proliferator-activated receptor gamma (PPARg) signaling pathway (AID 743094; active = well fitted activation curve with a large enough effect in the signal ratio in the repeat runs, not every such curve was filed as active; the % refers to the signal ratio)
Outline: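 GeneBLAzer PPARg UAS-bla HEK293H cells were plated, rested 5 h, then exposed to compounds for 17 h at 37C. Beta-lactamase activity was read by LiveBLAzer B/G FRET substrate fluorescence after 1 h at room temperature.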

[3] = qHTS assay to identify small molecule antagonists of the peroxisome proliferator-activated receptor gamma (PPARg) signaling pathway - cell viability counter screen (AID 743194); conditions: Potency: co-treated with 50 nM rosiglitazone; note: nearly all actives have a fitted effect of over 55% in size
Outline: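 PPARg-UAS-bla HEK293H cells were plated, rested 5 h at 37 C, then treated with compounds plus rosiglitazone (50 nM final) for 17 h at 37 C; viability was then read by CellTiter-Glo luminescence after 30 min at room temperature.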

[4] = qHTS assay for small molecule agonists of the antioxidant response element (ARE) signaling pathway - cell viability counter screen (AID 743203; calls by dose curve; note: nearly all actives have a fitted effect of over 55% in size)
Outline: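 ARE-bla HepG2 cells were plated, rested 5 h at 37C/5% CO2, then exposed to compounds in DMSO for 16 h. Viability was read as CellTiter-Glo luminescence after 30 min at room temperature, in the same wells as the ARE screen.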

[5] = qHTS assay for small molecule activators of the heat shock response signaling pathway - cell viability counter screen (AID 743209); note: nearly all actives have a fitted effect of over 50% in size
Outline: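 HSE-bla HeLa cells plated overnight, then exposed to Tox21 compounds (23 nL in DMSO) for 5 h at 37 C. After the bla reporter read, CellTiter-Glo was added in the same wells and luminescence read after 30 min at room temperature.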

[6] = qHTS assay for small molecule activators of the heat shock response signaling pathway (AID 743210; active = well fitted activation curve with a large enough effect in the signal ratio in the repeat runs, with a control signal flat, not every such curve was filed as active; the % refers to the signal ratio; note: series mostly up to about 63 µM)
Outline: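 HSE-bla HeLa cells (beta-lactamase reporter under heat shock response elements) were exposed to compounds for 5 h at 37 C, then loaded with LiveBLAzer B/G FRET substrate for 2.5 h at room temperature before fluorescence reading.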

[7] = qHTS assay to identify small molecule agonists of the peroxisome proliferator-activated receptor delta (PPARd) signaling pathway - cell viability counter screen (AID 743211); note: nearly all actives have a fitted effect of over 55% in size
Outline: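 Viability of GeneBLAzer PPARd UAS-bla HEK293H cells was assessed after 17 h compound incubation at 37C, using CellTiter-Glo reagent added after the reporter read and luminescence recorded 30 min later.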

[8] = target: Peroxisome proliferator-activated receptor delta (Homo sapiens) (UniProt Q03181); assay: qHTS assay to identify small molecule agonists of the peroxisome proliferator-activated receptor delta (PPARd) signaling pathway (AID 743212; calls by dose curve)
Outline: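 GeneBLAzer PPARd UAS-bla HEK293H cells (beta-lactamase reporter under UAS control), plated and rested 5 h at 37 C, then exposed to compounds in DMSO at 37 C; LiveBLAzer B/G FRET substrate added, 2 h room temperature, fluorescence read.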

[9] = qHTS assay to identify small molecule antagonists of the peroxisome proliferator-activated receptor delta (PPARd) signaling pathway - cell viability counter screen (AID 743213); note: nearly all actives have a fitted effect of over 50% in size
Outline: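 Cytotoxicity counter screen: CellTiter-Glo luminescence read 30 min after addition, in the same wells as the reporter assay. There, PPARd UAS-bla HEK293H cells (3000/well) were treated 17 h at 37 C with compound and 300 nM L165041.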

[10] = target: Peroxisome proliferator-activated receptor delta (Homo sapiens) (UniProt Q03181); assay: qHTS assay to identify small molecule antagonists of the peroxisome proliferator-activated receptor delta (PPARd) signaling pathway (AID 743215; active = well fitted inhibition curve with a large enough effect in the signal ratio in the repeat runs, not every such curve was filed as active; the % refers to the signal ratio;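 note: cells stimulated with agonist L165041 at 300 nM final during compound exposure; series mostly up to about 62 µM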)
Outline: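 PPARd-bla HEK293H cells (UAS-bla reporter) preincubated 5 h, then given compound plus 300 nM final L165041 agonist for 17 h at 37 C. Beta-lactamase activity read by LiveBLAzer B/G FRET substrate fluorescence after 2 h at room temperature.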

[11] = target: Bile acid receptor (Homo sapiens) (UniProt Q96RI1); assay: qHTS assay to identify small molecule antagonists of the farnesoid-X-receptor (FXR) signaling pathway (AID 743217; active = well fitted inhibition curve with a large enough effect in the signal ratio in the repeat runs, not every such curve was filed as active; the % refers to the signal ratio)
Outline: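 FXR-UAS-bla HEK 293T cells (beta-lactamase reporter) given compound plus chenodeoxycholic acid (50 uM final), 16 h at 37C. LiveBLAzer B/G FRET substrate added for 2 h at room temperature; fluorescence read.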

[12] = qHTS assay to identify small molecule agonists of the farnesoid-X-receptor (FXR) signaling pathway - cell viability counter screen (AID 743218); note: nearly all actives have a fitted effect of over 45% in size
Outline: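 FXR-UAS-bla HEK 293T cells exposed to compounds for 16 h at 37C. Cytotoxicity read in the same wells by CellTiter-Glo luminescence after 30 min at room temperature, following the beta-lactamase FRET read.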

[13] = target: Bile acid receptor (Homo sapiens) (UniProt Q96RI1); assay: qHTS assay to identify small molecule agonists of the farnesoid-X-receptor (FXR) signaling pathway (AID 743220; active = well fitted activation curve with a large enough effect in the signal ratio in the repeat runs, not every such curve was filed as active; the % refers to the signal ratio)
Outline: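 Beta-lactamase reporter under UAS control in GeneBLAzer FXR HEK 293T cells (5000/well) measured with LiveBLAzer FRET substrate after 2 h at room temperature. Compound exposure lasted 16 h at 37C.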

[14] = qHTS assay to identify small molecule antagonists of the farnesoid-X-receptor (FXR) signaling pathway - cell viability counter screen (AID 743221; active = well fitted cell-killing curve with a large enough effect in the repeat runs, not every such curve was filed as active; note: nearly all actives have a fitted effect of over 50% in size)
Outline: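 Quantitative HTS of the Tox21 10K library run in parallel with the beta-lactamase reporter read. HEK 293T cells carrying a UAS-driven bla reporter got compound and 50 uM CDCA (final) for 16 h; ATP-based luminescence followed.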

[15] = target: Vitamin D3 receptor (Homo sapiens) (UniProt P11473); assay: qHTS assay to identify small molecule agonists of the vitamin D receptor (VDR) signaling pathway (AID 743222; calls by dose curve)
Outline: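 VDR-bla cells plated 4 h at 37 C, then exposed to compounds for 16 h at 37 C. Beta-lactamase reporter activity measured by fluorescence after 2 h room-temperature loading with LiveBLAzer B/G FRET substrate.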

[16] = target: Vitamin D3 receptor (Homo sapiens) (UniProt P11473); assay: qHTS assay to identify small molecule antagonists of the vitamin D receptor (VDR) signaling pathway (AID 743223; active = well fitted inhibition curve with a large enough effect in the signal ratio in the repeat runs, not every such curve was filed as active; the % refers to the signal ratio)
Outline: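 Fluorescence from LiveBLAzer B/G FRET substrate, read after 2 h at room temperature, reflects beta-lactamase reporter activity in VDR-bla cells treated 16 h at 37C with compounds and agonist 1alpha,25-dihydroxyvitamin D3 (3 nM final).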

[17] = qHTS assay to identify small molecule that activate the aryl hydrocarbon receptor (AhR) signaling pathway - cell viability counter screen (AID 743086);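 note: HepG2 liver cells carrying the AhR DRE luciferase reporter; series mostly up to about 70 µM; nearly all actives have a fitted effect of over 45% in size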
Outline: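 HepG2-AhR-luc (HG2L7.5c1) cells, 4000/well, were preincubated 5 h at 37C, exposed to compound in qHTS format for 24 hr at 37C, then given CellTiter-Fluor for 30 min; viability was read as fluorescence in the reporter wells.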

[18] = target: Peroxisome proliferator-activated receptor gamma (Homo sapiens) (UniProt P37231); assay: qHTS assay to identify small molecule antagonists of the peroxisome proliferator-activated receptor gamma (PPARg) signaling pathway (AID 743191; calls by dose curve; note: series mostly up to about 63 µM; nearly all actives have a fitted effect of over 30% in size)
Outline: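 GeneBLAzer PPARg UAS-bla HEK293H cells carrying a UAS-driven beta-lactamase reporter were plated at 3000 cells/well, preincubated 5 h at 37C, then given compound for 17 h at 37C; LiveBLAzer B/G FRET substrate was read after 1 h at room temperature.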

[19] = qHTS assay to identify small molecule agonists of the vitamin D receptor (VDR) signaling pathway - cell viability counter screen (AID 743224); note: series mostly up to about 63 µM; nearly all actives have a fitted effect of over 50% in size
Outline: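 VDR-bla cells, 4 h after plating, exposed to compounds for 16 h at 37C; viability then read in the same wells as CellTiter-Glo luminescence after 30 min at room temperature, following the bla FRET read.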

[20] = qHTS assay for small molecule agonists of the antioxidant response element (ARE) signaling pathway (AID 743202; active = well fitted activation curve with a large enough effect in the signal ratio in the repeat runs, not every such curve was filed as active; the % refers to the signal ratio; note: potency is the fitted concentration of half-maximal effect)
Outline: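 Read-out: LiveBLAzer B/G FRET substrate fluorescence after 2 h at room temperature, following 16 h compound treatment at 37 C of HepG2 cells carrying an ARE-driven beta-lactamase reporter.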

Measured: Potency

Chain of Vitamin D3 receptor (Homo sapiens) (P11473 whole entry, looked up): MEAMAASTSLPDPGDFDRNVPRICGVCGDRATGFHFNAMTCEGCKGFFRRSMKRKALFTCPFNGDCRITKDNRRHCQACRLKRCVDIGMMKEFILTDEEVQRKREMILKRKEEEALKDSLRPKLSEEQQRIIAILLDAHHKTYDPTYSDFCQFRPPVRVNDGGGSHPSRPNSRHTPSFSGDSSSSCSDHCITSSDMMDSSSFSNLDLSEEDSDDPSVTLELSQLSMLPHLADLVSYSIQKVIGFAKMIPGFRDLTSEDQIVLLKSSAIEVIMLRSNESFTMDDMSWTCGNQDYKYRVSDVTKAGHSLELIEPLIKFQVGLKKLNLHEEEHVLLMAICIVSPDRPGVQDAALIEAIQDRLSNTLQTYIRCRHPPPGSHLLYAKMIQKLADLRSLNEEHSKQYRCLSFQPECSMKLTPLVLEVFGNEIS
Chain of Peroxisome proliferator-activated receptor gamma (Homo sapiens) (P37231 whole entry, looked up): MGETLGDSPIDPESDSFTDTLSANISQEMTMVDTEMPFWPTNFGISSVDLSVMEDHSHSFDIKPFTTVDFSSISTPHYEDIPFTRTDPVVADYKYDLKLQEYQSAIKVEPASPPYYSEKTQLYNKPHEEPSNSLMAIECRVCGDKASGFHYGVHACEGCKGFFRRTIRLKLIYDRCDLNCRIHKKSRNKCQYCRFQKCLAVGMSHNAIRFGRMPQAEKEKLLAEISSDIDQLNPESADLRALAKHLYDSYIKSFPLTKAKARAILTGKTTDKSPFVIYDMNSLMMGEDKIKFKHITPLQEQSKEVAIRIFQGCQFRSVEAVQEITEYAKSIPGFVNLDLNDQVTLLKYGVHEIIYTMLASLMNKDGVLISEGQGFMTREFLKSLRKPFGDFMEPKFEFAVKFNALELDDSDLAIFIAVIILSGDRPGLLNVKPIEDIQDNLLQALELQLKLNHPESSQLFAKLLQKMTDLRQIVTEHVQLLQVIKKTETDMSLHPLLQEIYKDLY
Chain of Peroxisome proliferator-activated receptor delta (Homo sapiens) (Q03181 whole entry, looked up): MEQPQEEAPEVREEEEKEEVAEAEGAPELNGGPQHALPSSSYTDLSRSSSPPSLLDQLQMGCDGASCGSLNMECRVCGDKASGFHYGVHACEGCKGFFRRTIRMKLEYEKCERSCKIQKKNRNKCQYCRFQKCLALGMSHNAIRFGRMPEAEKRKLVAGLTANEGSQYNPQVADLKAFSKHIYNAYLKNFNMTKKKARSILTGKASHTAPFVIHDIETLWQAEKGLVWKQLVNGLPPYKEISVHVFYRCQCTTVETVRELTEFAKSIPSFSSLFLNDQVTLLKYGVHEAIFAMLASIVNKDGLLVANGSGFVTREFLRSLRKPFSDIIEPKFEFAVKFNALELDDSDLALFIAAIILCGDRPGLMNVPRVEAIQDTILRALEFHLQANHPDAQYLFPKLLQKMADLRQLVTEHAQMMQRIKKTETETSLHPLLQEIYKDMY
Chain of Bile acid receptor (Homo sapiens) (Q96RI1 whole entry, looked up): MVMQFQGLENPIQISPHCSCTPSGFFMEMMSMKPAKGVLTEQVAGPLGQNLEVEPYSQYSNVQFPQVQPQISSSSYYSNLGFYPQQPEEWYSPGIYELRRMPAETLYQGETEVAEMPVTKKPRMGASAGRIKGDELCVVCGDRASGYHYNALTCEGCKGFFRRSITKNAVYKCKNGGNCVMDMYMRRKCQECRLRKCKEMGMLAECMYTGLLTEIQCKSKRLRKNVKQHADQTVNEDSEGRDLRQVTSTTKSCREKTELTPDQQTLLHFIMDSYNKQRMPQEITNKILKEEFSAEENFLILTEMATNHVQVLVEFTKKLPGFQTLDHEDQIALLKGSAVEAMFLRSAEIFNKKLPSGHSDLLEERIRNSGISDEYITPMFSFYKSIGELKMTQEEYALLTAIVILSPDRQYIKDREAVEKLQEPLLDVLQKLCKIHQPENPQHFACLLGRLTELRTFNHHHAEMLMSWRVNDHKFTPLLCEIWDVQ
Chain of Aryl hydrocarbon receptor (Homo sapiens) (P35869 whole entry, looked up): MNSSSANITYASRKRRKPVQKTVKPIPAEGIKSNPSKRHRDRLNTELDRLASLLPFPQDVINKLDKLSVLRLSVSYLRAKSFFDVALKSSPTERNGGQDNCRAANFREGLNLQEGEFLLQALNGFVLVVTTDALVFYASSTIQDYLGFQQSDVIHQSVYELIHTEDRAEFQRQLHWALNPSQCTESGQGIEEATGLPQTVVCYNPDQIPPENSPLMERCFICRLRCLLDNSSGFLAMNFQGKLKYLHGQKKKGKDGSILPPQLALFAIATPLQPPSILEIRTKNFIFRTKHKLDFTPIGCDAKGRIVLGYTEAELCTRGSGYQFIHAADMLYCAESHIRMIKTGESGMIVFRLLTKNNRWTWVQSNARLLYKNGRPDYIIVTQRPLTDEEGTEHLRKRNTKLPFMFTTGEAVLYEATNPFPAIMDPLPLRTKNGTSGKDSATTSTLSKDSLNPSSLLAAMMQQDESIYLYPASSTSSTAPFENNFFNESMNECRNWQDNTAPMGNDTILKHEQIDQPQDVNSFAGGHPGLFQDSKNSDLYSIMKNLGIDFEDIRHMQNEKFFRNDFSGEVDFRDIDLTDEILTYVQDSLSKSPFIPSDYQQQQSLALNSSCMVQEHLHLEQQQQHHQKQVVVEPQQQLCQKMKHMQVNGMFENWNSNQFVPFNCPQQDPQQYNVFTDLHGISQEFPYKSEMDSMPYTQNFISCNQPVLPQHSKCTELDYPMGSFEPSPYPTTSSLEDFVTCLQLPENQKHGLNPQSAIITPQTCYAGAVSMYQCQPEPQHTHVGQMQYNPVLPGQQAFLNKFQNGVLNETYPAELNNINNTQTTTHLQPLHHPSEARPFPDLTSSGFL

O=C(O)c1c(Cl)ccc2cc(Cl)cnc12
not listed: [17] | [18] | [19] | [20]
inactive: all other assays above

CCCCS(=O)(=O)Cl
not listed: [1] | [6] | [13] | [14] | [16] | [19] | [20]
inactive: all other assays above

O=C(Cl)c1ccccc1
not listed: [1] | [3] | [10] | [12] | [14] | [16] | [20]
inactive: all other assays above

CS(=O)(=O)Cl
not listed: [1] | [9] | [10] | [11] | [13] | [16] | [18]
inactive: all other assays above

CN1COCN(Cc2cnc(Cl)s2)/C1=N\[N+](=O)[O-]
not listed: [1] | [9] | [16] | [18]
inactive: all other assays above

C=CCCC#N
not listed: [1] | [5] | [10] | [11] | [15] | [16] | [18]
inactive: all other assays above

CN(C)CCN(C)C
not listed: [1] | [6] | [13] | [14] | [20]
inactive: all other assays above

Cl/C=C/CCl
not listed: [1] | [10] | [11] | [13] | [15] | [20]
inactive: all other assays above

O=P(O)(O)CN(CP(=O)(O)O)CP(=O)(O)O
not listed: [1] | [6] | [11] | [13] | [18]
inactive: all other assays above

CNC(=O)Oc1cc(C)c(N(C)C)c(C)c1
not listed: [1] | [6] | [13] | [15] | [16]
inactive: all other assays above

COC(=O)[C@@H](N)CCCN/C(N)=N/[N+](=O)[O-]
not listed: [1] | [10] | [12] | [15] | [16] | [20]
inactive: all other assays above

S=C=S
not listed: [1] | [6] | [8] | [10] | [11] | [13] | [19]
inactive: all other assays above

CC(C)[C@]12CC(=O)[C@H](C)[C@H]1C2
not listed: [1] | [9] | [13] | [14] | [18] | [19] | [20]
inactive: all other assays above

O=C(Cl)OCc1ccccc1
inactive: [17] | [2] | [3] | [20] | [4] | [5] | [7] | [9] | [12] | [19]

COC(=O)c1ccccc1CS(=O)(=O)NC(=O)Nc1nc(OC)cc(OC)n1
not listed: [1] | [10] | [16] | [20]
inactive: all other assays above

O=CCCl
not listed: [1] | [8] | [10] | [11] | [13]
inactive: all other assays above

CN(C)CCc1c[nH]c2cccc(OP(=O)(O)O)c12
not listed: [1] | [15] | [16] | [20]
inactive: all other assays above

COc1cccc([C@@]2(O)CCCC[C@@H]2CN(C)C)c1
not listed: [1] | [6] | [10] | [11] | [13] | [15] | [16] | [20]
inactive: all other assays above

C=C1C[C@@H]2[C@H](CC[C@]3(C)C(=O)CC[C@@H]23)[C@@]2(C)C=CC(=O)C=C12
active: [20] 2660 nM
not listed: [1] | [8] | [10] | [13] | [16] | [18]
inactive: all other assays above
